For 3 compounds, outcome and AC50 results are on record in PubChem BioAssay (EPA / NIEHS).

Several values for one entry are separate records, joined by “and”; a condition that tells them apart may be missing. Equal values may be shown once. Inconclusive results are not listed. Some compounds were tested as several samples or in several runs, with calls that do not always agree. Activity calls are given as the source filed them. Rule for the calls: active = hit-call score of the fitted dose curve at least 0.9, where 1 is the maximum; inconclusive = response in the unintended direction; inactive = score below 0.9.

The term AC50 denotes the midpoint of the concentration-response curve, whichever way the signal moves.

The nature of assay [1]: ArunA_CellTiter_hNC: Viability Assessment in the ArunA Biomedical's Oris Neural Crest (hNC) Cell Migration Assay (AID 2283752). Put shortly: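 Cytotoxicity endpoint run alongside the migration assay: neural crest cells on Matrigel, 60,000 per well, preincubated 16 h at 37C, treated 72 h; CellTiter Aqueous One signal loss relative to DMSO.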
The nature of assay [2]: ArunA_CellTiter_hNP: Viability Assessment in the ArunA Biomedical's Oris Neural Crest (hNC) Cell Migration Assay (AID 2283753). Put shortly:
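Viability read with CellTiter 96 Aqueous One after 72 h chemical exposure of human hNP1 neuroprogenitors, which were plated on Matrigel in LIF/bFGF medium 16 h beforehand. Endpoint fitted in positive direction relative to DMSO.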

Assay [3] in a line: ArunA_Migration_hNP: ArunA Biomedical's Oris Neuroprogenitor (hNP) Cell Migration Assay (AID 2283754). The protocol:
ArunA_Migration_hNP is a cell-based, single-readout assay that uses human H9-derived neuroprogenitor stem cells (hNP1). Measurements were taken 72 hours after chemical dosing in a 96-well plate.ArunA_Migration_hNP is an assay component measured from the ArunA_Migration_hNP assay. It is designed to make measurements of cell migration, a form of distribution reporter, as detected with fluorescence intensity signals by HCS Fluorescent Imaging technology. Data from the assay component ArunA_Migration_hNP was analyzed at the endpoint, ArunA_Migration_hNP, in the positive analysis fitting direction relative to DMSO as the negative control and baseline of activity. […]
To assess the hNP and hNC migration and cell titer endpoints, 60,000 cells per well were plated onto Matrigel in basal growth medium with LIF and bFGF in a 96-well plate format. […] Cell viability in the detection zone was quantitated using a Flexstation3 microplate reader (ex494 nm/em 517 nm). Corresponding cell titer endpoints were assessed for the hNP and hNC cells using the Promega CellTiter Aqueous One Solution Cell Proliferation Assay (Cat no. G3581; CellTiter 96). Finally, to gain insight into the mechanisms by which cells migrate into the detection zone, Ki-67 expression was quantified for 10 additional chemicals in the hNP and hNC systems. […]

A short description of assay [4]: ArunA_Migration_hNC: ArunA Biomedical's Oris Neural Crest (hNC) Cell Migration Assay (AID 2283755). Put shortly:
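Calcein-AM fluorescence (ex494 nm/em 517 nm) in the stopper-defined detection zone quantifies migration of hNC cells after 72 h chemical exposure; 60,000 cells/well plated on Matrigel with LIF and bFGF, 16 h pre-incubation. DMSO baseline.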

The nature of assay [5]: ArunA_NOG_NucleusCount: ArunA Biomedical's Neurite Outgrowth (NOG) Assay for Nucleus Count (AID 2283756). Put shortly:
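Viable neuron count, from Hoechst nuclei passing size and intensity gates, imaged at 20x on differentiated H9-derived human neurons. Exposure lasted 48 h from seeding; activity was scored relative to DMSO.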

A short description of assay [6]: ArunA_NOG_NeuriteLength: ArunA Biomedical's Neurite Outgrowth (NOG) Assay for Neurite Length (AID 2283757). Put shortly:
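Total neurite length per neuron, from traced βIII-tubulin-labelled processes longer than 10 um on viable Hoechst-gated cells, was scored as decrease from DMSO. Cells were hESC (H9)-derived neurons given 48 h chemical exposure immediately after seeding.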

Assay [7] can be described thus: ArunA_NOG_NeuritesPerNeuron: ArunA Biomedical's Neurite Outgrowth (NOG) Assay for Neurites Per Neuron (AID 2283758). Put shortly: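 Differentiated human H9-derived neurons exposed to chemicals for 48 h from seeding, then stained with Hoechst and βIII-tubulin/DyLight 488. Automated imaging counted neurites (processes >10 um) per valid neuron; loss of signal versus DMSO scored.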

The nature of assay [8]: ArunA_NOG_BranchPointsPerNeurite: ArunA Biomedical's Neurite Outgrowth (NOG) Assay for Branch Points Per Neurite (AID 2283759). Put shortly:
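Automated image analysis traced neurites (processes >10 um) from valid cell bodies after Hoechst and βIII-tubulin staining. hNN cells from H9 embryonic stem cells, 48 h exposure. Fitted bidirectionally against DMSO.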

The test system of assay [9] is zebrafish Estrogen Receptor (ESR2B), gene 317733. Kind of assay: ATG_zfER2b_XSP1: Attagene TRANS-FACTORIAL Multi-Species (XSP1) HepG2 Assay for zebrafish Estrogen Receptor (ESR2B) (AID 2283773). Put shortly:
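Medium contained 3 nM 6-alpha-fluorotestosterone. Reporter mRNA induction by exogenous zebrafish ER2b-Gal4 chimera was read 24 h post-dose in transiently transfected HepG2 cells, using RT-PCR, fluorescent labelling, HpaI digestion and capillary electrophoresis.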

The test system of assay [10] is frog Estrogen Receptor (ESR2), gene 100174814. Put plainly: ATG_frER2_XSP1: Attagene TRANS-FACTORIAL Multi-Species (XSP1) HepG2 Assay for frog Estrogen Receptor (ESR2) (AID 2283774). Put shortly: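 Reporter mRNA from a multiplexed TRANS system, measured by RT-PCR with fluorescent labelling and capillary electrophoresis, 24 hours after chemical exposure. Human HepG2 liver cells carried exogenous frog ER-Gal4 chimera; medium included 3 nM 6-alpha-fluorotestosterone; increases versus DMSO analysed.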

Regarding `O=C(CCCN1CCC(O)(c2ccc(Cl)cc2)CC1)c1ccc(F)cc1`, the outcome in assay [1] and in [4] was inactive. For the same compound, the AC50 is 12.4 µM (active) in [2]; 50 µM (active) and 61.7 nM (active) in assay [3]; 5.34 µM (active) in [4]; 78.9 µM (active) in assay [5]; 78.1 µM (active) in [6]; 77.9 µM (active) in [7]. The AC50 in assay [8] is 73.3 µM (active).

Turning to `C[C@]12CC[C@@H]3c4ccc(O)cc4CC[C@H]3[C@@H]1C[C@@H](O)[C@@H]2O`, the AC50 in assay [9] was 14.3 nM (active); in assay [10] it was 27.9 nM (active).

`OCC(CO)(CBr)CBr`: the outcome in assay [1], in assay [2], in [3], in [4] and in assay [5] was inactive.
